The values that follow come from PubChem BioAssay AID489038 (National Center for Advancing Translational Sciences (NCATS), 2010).

Results filed as inconclusive are left out. Entries that show only a call come without a potency. Activity calls are given as the source filed them. The call rests on the fitted dose curve; in most records, active means well fitted inhibition curve with a large enough effect; inconclusive means small, poorly fitted or top-dose-only effect, or effect the other way; inactive means no such curve, though single readings can be large or run the other way.
Potency means the concentration at half of the fitted maximal effect.

This assay can be described thus: DHR3 selectivity assay for inhibitors of ROR gamma transcriptional activity. The settings on record: Drosophila S2 Gal4-DHR3 UAS-luciferase, 20 h; series mostly up to 92.2 µM. From the text: NIH Molecular Libraries Probe Production Network [MLPCN] NIH Chemical Genomics Center [NCGC] MLPCN Grant: R03 DA026211-01 Assay Provider: Dan Littman, New York University Assay Overview: The retinoic acid-related orphan receptor (ROR) gamma is a transcription factor that has a central role in the differentiation of Th17 cells, a subset of T helper cells that secrete the inflammatory cytokines IL-17A, IL-17F, and IL-22. Th17 cells have been implicated in graft versus host disease, autoimmune disease and asthma. RORgamma is induced in naive T helper cells in the presence of TGF-beta combined with IL-6, IL-21, or IL-23, and thereafter directs the expression of the Th17 lineage cytokines. To identify […] inhibitors, a Drosophila Schneider cell line was stably transfected with two vectors: a gene expressing a fusion of the Gal4 DNA binding domain and the transactivation domain of the Drosophila Hormone Receptor 3 (DHR3), under the control of the metallothionine promoter and a Photinus luciferase reporter regulated by the Gal4 binding site enhancer, UAS. […] Small molecule inhibitors that inhibit components common to the RORgamma and DHR3 assays, such as proteins that interact with general nuclear hormone receptors, will be active in both assays and thus scored as nonselective.
Assay Protocol Summary: For screening, 600 cells in 4 uL/well were dispensed into white solid 1536-well plates (Grenier) using a solenoid-based dispenser. Following transfer of 23 nL compound or DMSO vehicle by a pin tool, the plates were incubated 1 hr at ambient temperature, and 1 uL/well copper sulfate (700 uM final concentration) was added. The plates were centrifuged 15 s at 1000 RPM and incubated 20 hr at ambient temperature. After addition of 1.5 uL Photinus luciferase detection reagent, the plates were incubated 10 min at ambient temperature and then read by an ViewLux (Perkin Elmer) to detect luminescence.
Consider `COc1cc(O)c(C(CC(=O)N2CCCC(c3nc4ccccc4o3)C2)c2ccc3c(c2)OCO3)c(OC)c1` (stereo not given), for which the Potency entry was “inactive”.
As for `COc1ccc(C(CC(=O)N2CCCC(C)C2)c2ccc3c(c2)OCO3)c(O)c1` (stereo not given), the Potency result is “inactive”.
As for `C[C@@H]1[C@H](C)CC[C@]2(C(=O)O)CC[C@]3(C)C(=CC[C@@H]4[C@@]5(C)CC[C@H](O)C(C)(C)[C@H]5CC[C@]43C)[C@@H]12`, the figure is 18.2 µM (active); as for `COc1cc(O)c(C(CC(=O)N2CCCC(C(F)(F)F)C2)c2ccc3c(c2)OCO3)c(OC)c1` (stereo not given), “inactive”.
As for `COc1cc(O)c(C(CC(=O)N2CCCC(C(=O)c3ccccc3)C2)c2ccc3c(c2)OCO3)c(OC)c1` (stereo not given), the entry is “inactive”; as for `COCC1CCCN(C(=O)CC(c2ccc3c(c2)OCO3)c2c(O)cc(OC)cc2OC)C1` (stereo not given), “inactive”; as for `COc1ccccc1C(CC(=O)N1CCCC(C)C1)c1ccccc1` (stereo not given), “inactive”.
As to `COc1cc(O)c(C(CC(=O)N2CCCC(C)C2)c2ccc3c(c2)OCO3)c(OC)c1` (stereo not given), the Potency entry was “inactive”.
`COc1cc(O)c(C(CC(=O)N2CCCC(CN3CCCCC3)C2)c2ccc3c(c2)OCO3)c(OC)c1` (stereo not given): the Potency entry was “inactive”.
As for `Cc1ccc(C)c(C(CC(=O)N2CCCC(C)C2)c2ccc3c(c2)OCO3)c1O` (stereo not given), the entry is “inactive”; as for `COc1cc(O)c(C(CC(=O)N2CCCC(C)C2)c2ccccc2OC)c(OC)c1` (stereo not given), “inactive”; as for `COc1ccc(C(=O)/C=C/c2ccc(OC)cc2OC)c(O)c1`, 0.645 µM (active).
Under `COc1cc(O)c(C(CC(=O)N2CCCC(C)C2)c2cccc3ccccc23)c(OC)c1` (stereo not given) stands “inactive”; under `CC1CCCN(C(=O)CC(c2ccc3c(c2)OCO3)c2cc(-c3ccccc3)ccc2O)C1` (stereo not given), “inactive”; under `CC(C)(C)c1ccc(-c2noc(CCC(=O)Nc3cccnc3)n2)cc1`, 0.0512 µM (active).
As for `CC1CCCN(C(=O)CC(c2ccc3c(c2)OCO3)c2cc(C(C)C)ccc2O)C1` (stereo not given), the entry is “inactive”; as for `COc1ccc(C(CC(=O)N2CCCC(C)C2)c2c(O)cc(OC)cc2OC)c(OC)c1` (stereo not given), “inactive”; as for `CCOc1ccc(-c2cc(CCCC(=O)NCc3cccnc3)no2)cc1`, 0.812 µM (active).
In the case of `Cc1ccc(Sc2cncc3sc(C(N)=O)cc23)cc1`, the Potency was 0.102 µM (active).
As for `Cc1cc(C)c2[nH]c(C(=O)Nc3ccc4c(c3)OCO4)cc2c1`, the figure is 0.204 µM (active).
Under `COc1cc(O)c(C(CC(=O)N2CCCC(C#N)C2)c2ccc3c(c2)OCO3)c(OC)c1` (stereo not given) stands “inactive”.
Under `COc1cc(O)c(C(CC(=O)NCc2ccccc2)c2ccc3c(c2)OCO3)c(OC)c1` (stereo not given) stands “inactive”.
In the case of `Cc1ccc(C(C)C)c(C(CC(=O)N2CCCC(C)C2)c2ccc3c(c2)OCO3)c1O` (stereo not given), the Potency result is “inactive”.
As for `COc1cc(O)c(C(CC(=O)NC2CCCc3ccccc32)c2ccc3c(c2)OCO3)c(OC)c1` (stereo not given), the Potency entry is “inactive”.
As for `COc1cc(O)c(C(CC(=O)N2CCc3ccccc32)c2ccc3c(c2)OCO3)c(OC)c1` (stereo not given), the entry is “inactive”; as for `COc1cc(O)c(C(CC(=O)N2CCOCC2)c2ccc(C)cc2)c(OC)c1` (stereo not given), “inactive”.
In the case of `CCOC(=O)C1CCN(CC(=O)Nc2cc(C)nn2-c2nc3ccccc3s2)CC1`, the Potency was 7.24 µM (active).
With `COc1cc(OC)c(C(CC(=O)N2CCCC(C)C2)c2ccc3c(c2)OCO3)c(OCc2ccccc2)c1` (stereo not given), the Potency is 14.4 µM (active).
As for `COc1cc(O)c(C(CC(=O)N2CCC(c3ccccc3)CC2)c2ccc3c(c2)OCO3)c(OC)c1` (stereo not given), the entry is “inactive”; as for `Cc1cc(C)c2sc(NC(=O)c3ccc(N4C(=O)CCC4=O)cc3)nc2c1`, 0.102 µM (active); as for `COc1cc(OC)c(C(CC(=O)N2CCCC(C)C2)c2ccc3c(c2)OCO3)c(OC)c1` (stereo not given), “inactive”.
As for `Cc1cccc(-c2nc3cc(NC(=O)C4CCCO4)ccc3o2)c1` (stereo not given), the Potency is 2.29 µM (active).
With `COc1ccc(-c2c[n+]3c(n2-c2ccc(C)cc2)CCCCC3)cc1`, the Potency was 8.12 µM (active).
On to `COCC1CCCCN1C(=O)c1cc(COc2ccc3ncccc3c2)on1` (stereo not given), for which the Potency was 9.11 µM (active).
Regarding `COc1cc(O)c(C(CC(=O)NC2CCC(C)CC2)c2ccc3c(c2)OCO3)c(OC)c1` (stereo not given), the Potency entry was “inactive”.
As for `COc1cc(O)c(C(CC(=O)N(C)c2cccc(C)c2)c2ccc3c(c2)OCO3)c(OC)c1` (stereo not given), the entry is “inactive”; as for `COc1cc(O)c(C(CC(=O)N2CCCC(C(C)C)C2)c2ccc3c(c2)OCO3)c(OC)c1` (stereo not given), “inactive”.
As for `COc1ccccc1CNC(=O)[C@@H](NC(=O)C1CCN(C(=O)[C@@H]2CCCN2C(=O)OC(C)(C)C)CC1)C(C)C`, the entry is “inactive”; as for `COc1cc(OC)c(C(CC(=O)N2CC(C)CC(C)C2)c2ccc3c(c2)OCO3)c(OCC(N)=O)c1` (stereo not given), “inactive”; as for `O=C(CCCN1C(=O)/C(=C/c2ccccc2Cl)SC1=S)Nc1cccnc1`, 0.645 µM (active).
